TRPV1 ag = HTS Assay for Compounds that Act as Agonists of the Vanilloid Receptor 1. Transient receptor potential cation channel subfamily V member 1 (Homo sapiens), Q8NER1. hit rate 0.19% among 320,000. TRPV1-expressing cells, Fluo-8 calcium influx, agonist mode. AID 540275, 2011. activation, % at 8.33 µM; in the data active means activation above about 80%; inconclusive means between about 30% and that limit; further: 0% is about no effect
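Cells expressing TRPV1 were dye-loaded with Fluo-8 and read kinetically: 10 s baseline, 3 min after compound (agonist portion), then 2 min after EC20 capsaicin (allosteric enhancer portion). Calcium-bound dye fluorescence at 480/520 nm.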
TRHR enhancer-1 = qHTS for Small Molecule Agonists and Allosteric Enhancers of Human TRH Receptor: Primary Screen for Enhancers; Thyrotropin-releasing hormone receptor (Homo sapiens), P34981; TRHR cells, fluo-8 calcium fluorescence, EC20 TRH enhancement; enhancement, % at 2 µM; hit rate 0.66% among 360,000; AID 493056, 2011; in the data active means enhancement above about 30%; further: 0% is about no effect
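TRHR-expressing cells loaded with fluo-8 calcium dye were read kinetically (ex 480/em 530) during compound addition, then stimulated with an EC20 of TRH (10 nM final). Enhancement of the Gq-mediated intracellular calcium response was scored.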
TRPML1 blocker = qHTS for Inhibitors of the Human Mucolipin Transient Receptor Potential 1 (TRPML1); TRPML1-inducible cells, Ca2+ dye fluorescence, FDSS; stronger effect = lower value; inhibition of EC80 agonist-evoked calcium signal; activity change, negative = inhibition, % (test concentration not listed); hit rate 0.02% among 390,000; AID 624415, 2012; in the data active means activity change below about -50%; inconclusive means between about -30% and that limit;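 further: stimulus is agonist 54-4 at its EC80 concentration; on the % scale 0 is the no-effect control and ±100 the full control effect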
Target sequence (Q9GZU1 whole entry, looked up): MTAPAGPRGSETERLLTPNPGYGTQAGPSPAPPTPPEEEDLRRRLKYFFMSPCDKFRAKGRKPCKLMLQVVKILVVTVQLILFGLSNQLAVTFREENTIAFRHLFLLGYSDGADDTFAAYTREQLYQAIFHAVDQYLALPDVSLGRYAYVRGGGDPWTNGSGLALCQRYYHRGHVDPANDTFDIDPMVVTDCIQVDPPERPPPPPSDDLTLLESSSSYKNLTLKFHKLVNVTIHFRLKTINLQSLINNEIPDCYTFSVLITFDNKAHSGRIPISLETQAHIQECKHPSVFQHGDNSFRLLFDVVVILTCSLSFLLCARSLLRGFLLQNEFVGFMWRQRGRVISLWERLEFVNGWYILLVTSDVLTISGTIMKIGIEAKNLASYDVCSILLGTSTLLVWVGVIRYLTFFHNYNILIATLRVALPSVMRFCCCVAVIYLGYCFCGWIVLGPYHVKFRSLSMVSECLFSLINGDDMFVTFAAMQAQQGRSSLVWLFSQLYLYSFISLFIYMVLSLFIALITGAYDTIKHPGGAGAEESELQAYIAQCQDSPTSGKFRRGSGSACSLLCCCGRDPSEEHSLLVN
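Calcium fluorescence in TRPML1-DL cells induced overnight with Tet: a 110 s read after compound pin addition, then a 110 s antagonist read after challenge with 54-4 at 4 uM final (EC80).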
TRHR agonist-1 = qHTS for Small Molecule Agonists and Allosteric Enhancers of Human TRH Receptor: Primary Screen for Agonists; TRHR cells, calcium flux fluo-8, FDSS agonist mode; activation, % at 2 µM; hit rate 0.18% among 360,000; AID 493084, 2011; in the data active means activation above about 30%; further: 0% is about no effect
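Steps: seed TRHR cells overnight; add fluo-8 no-wash Ca dye, RT 30 min–1.5 h; record 10 s baseline; pin-transfer compounds; monitor fluorescence 1 cycle/s for the agonist window. Calcium increases flag candidate agonists.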
TRPML1 ag = qHTS for Agonists of the Human Mucolipin Transient Receptor Potential 1 (TRPML1) | hit rate 0.12% among 410,000 | TRPML1-expressing cells, Ca2+ dye fluorescence, FDSS | activation, % (test concentration not listed) | Mucolipin-1 (Homo sapiens), Q9GZU1; in the data active means activation above about 50%; inconclusive means mostly about 30% to 49%; further: 0% is about no effect
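Calcium fluorescence on an FDSS kinetic reader gave the read-out. Tet-induced TRPML1-DL cells were plated overnight, dye-loaded (Ca8 with quencher, 45-90 min, room temperature, dark), then read 110 s after compound addition, and again 110 s after 4uM final 54-4 (EC80).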
TRPV1 potentiator = HTS Assay for Compounds that Act as Potentiators of the Vanilloid Receptor 1; Transient receptor potential cation channel subfamily V member 1 (Homo sapiens), Q8NER1; potentiation, % at 8.33 µM; hit rate 0.02% among 320,000; TRPV1-expressing cells, Fluo-8 calcium influx, capsaicin EC20 potentiation; in the data active means potentiation above about 80%; inconclusive means between about 30% and that limit; further: 0% is about no effect
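Fluo-8 calcium influx in TRPV1-expressing cells, kinetic read (ex 480/em 520 nm). Compound added and read 3 min for agonist activity, followed by capsaicin at EC20 final and 2 min further read for enhancement.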
TRHR enhancer-2 = qHTS for Small Molecule Agonists and Allosteric Enhancers of Human TRH Receptor: Confirmation Screen for Enhancers; shares compounds with TRHR enhancer-1; TRH receptor cell assay, enhancer confirmation qHTS; activity change, negative = inhibition, % at 46.1 µM; 970 tested, under 10 active; AID 493076, 2011;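 further: compound effect scored on response to added TRH at EC20 of 10 nM; 0% is about no effect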
TRHR agonist-2 = qHTS for Small Molecule Agonists and Allosteric Enhancers of Human TRH Receptor: Confirmation Screen for Agonists; Potency, µM (highest dose often 46.1 µM), for inactives: at the highest dose activation, usual class: activators; hit rate 8% among 970; AID 493078, 2011; shares compounds with TRHR enhancer-1; TRHR-expressing cells, agonist activation read-out; further: potency means the concentration at half of the fitted maximal effect; 0% is about no effect; nearly all actives have a fitted effect of over 75% in size
An asterisk follows results filed as active; ? = inconclusive; nt = not tested or not shown. Sampled rows, rich in hits. Any-hit rate of the full collection: about 0.99%. Unless noted, the call rests on the fitted dose curve; in most records, active means well fitted curve in the direction sought with a large enough effect; inconclusive means small, poorly fitted or top-dose-only effect, or another doubt; inactive means no such curve, though single readings can be large; an effect the other way counts as inactive or inconclusive.

SMILES | TRPV1 ag | TRHR enhancer-1 | TRPML1 blocker | TRHR agonist-1 | TRPML1 ag | TRPV1 potentiator | TRHR enhancer-2 | TRHR agonist-2
CCOC(=O)C1(CC2CC2)CCN(S(=O)(=O)C[C@]23CC[C@H](CC2=O)C3(C)C)CC1 | 22 | 1 | 6 | 34* | -1 | -13 | 5 | ?
C#CCn1cccc(C(=O)Nc2ccc(OC)cc2)c1=O | 4 | 45* | -1 | 0 | 0 | -10 | -3 | -1%
COc1ccccc1C1(O)CCN(C(=O)c2cccs2)CC1 | -4 | 46* | -1 | 0 | -1 | 2 | -3 | 1%
CN(C)S(=O)(=O)c1ccc(C(=O)NCC(=O)N/N=C/c2ccccc2)cc1 | ? | 82* | 35 | 1 | 0 | -16 | -3 | -1%
COc1ccc(S(=O)(=O)N2CCCCC2)cc1NC(=S)Nc1ccccc1 | 1 | 56* | 25 | 0 | 0 | 7 | -2 | 1%
COc1ccc(S(=O)(=O)N2CC3CCCN3c3cc(C(F)(F)F)ccc32)cc1 (stereo not given) | -1 | 11 | -9 | 0 | 16 | 3 | nt | nt
O/N=C(/C[n+]1cccc(Br)c1)c1ccc2ccccc2c1 | nt | nt | nt | nt | -1 | nt | nt | nt
Cn1c(=O)c(N)c2c3c(c(Br)ccc31)C(=O)c1ccccc1-2 | nt | -5 | -20 | 60* | 27 | nt | -5 | 18µM*
Cn1nc(-c2ccc(F)cc2)nc2c(=O)n(C)c(=O)nc1-2 | nt | nt | nt | nt | 0 | nt | nt | nt
CCCOC(=O)C1=C(C)CS[C@@H]2[C@H](NC(=O)COc3ccccc3)C(=O)N12 | nt | nt | nt | nt | -1 | nt | nt | nt
COc1ccc(N(CC(=O)Nc2c(C)n(C)n(-c3ccccc3)c2=O)S(=O)(=O)c2ccc(C)cc2)cc1 | -1 | 30* | 6 | -1 | 2 | 2 | nt | nt
CCOc1ncccc1C(=O)OCC(=O)Nc1cccc(C(C)=O)c1 | -1 | -9 | 25 | -1 | 4 | 10 | nt | nt
CN(C)CCCNC1=CC(=O)CC(c2ccccc2)C1 (stereo not given) | 0 | 56* | 11 | 0 | 0 | ? | 12 | -1%
CNC(=O)NC(=O)C(NC1CCCc2ccccc21)c1ccccc1 (stereo not given) | 4 | 6 | -8 | -1 | 2 | ? | nt | nt
Cc1ccc(CN2CCOCCS2(=O)=O)cc1 | nt | nt | nt | nt | 0 | nt | nt | nt
COc1ccccc1N1CCN(Cc2nc3ccccc3[nH]2)CC1 | 0 | 50* | 44 | 0 | 0 | 3 | 5 | -1%
COc1ccc(C(=O)c2sc3nc(-c4ccccc4)ccc3c2N)cc1OC | 1 | 2 | 1 | 44* | 12 | 8 | -3 | ?
S=c1nc(-c2sccc2OCc2ccc(Cl)cc2Cl)[nH][nH]1 | -1 | 51* | -4 | 0 | 1 | 24 | ? | 1%
C[N+]1(CCCCCCC(=O)/C=N/O)CCCCCC1 | 2 | 43* | -8 | 2 | -1 | -2 | -1 | -1%
C=C1C=C(C)n2ncc(C(=O)NCCCCCC)c2N1 | nt | nt | nt | nt | -1 | nt | nt | nt
O=S(=O)(NCC1CCCO1)c1ccc(Cl)cc1 (stereo not given) | -4 | 46* | nt | 0 | nt | -6 | -2 | 1%
Cc1c2ccccc2nc2c(F)c(NCCO)c(F)c(F)c12 | 10 | 11 | 11 | 37* | 6 | -13 | 8 | 16µM*
Cc1cccc(NC(=O)CSc2cccc3cccnc23)c1 | 2 | -3 | 3 | 27 | -1 | 5 | -13 | 1%
Cc1ccc(S(=O)(=O)N2CCOCC2)cc1NC(=O)c1cc2c(s1)CCC2 | ? | -3 | -1 | -1 | 1 | -9 | nt | nt
CCOC(=O)c1cc(-c2csc(-c3ccc(C(C)(C)C)cc3)n2)on1 | nt | 44* | 4 | 0 | 2 | nt | 7 | 2%
SMILES | TRPV1 ag | TRHR enhancer-1 | TRPML1 blocker | TRHR agonist-1 | TRPML1 ag | TRPV1 potentiator | TRHR enhancer-2 | TRHR agonist-2
Cc1cccc(OCc2nnc(SC(C)C(=O)O)n2Cc2ccccc2)c1 (stereo not given) | 0 | 41* | 14 | 1 | -1 | 6 | 12 | -1%
COc1cc(/C=C(\C#N)c2nc3ccccc3n2C)cc(OC)c1O | 25 | 17 | -22 | 119* | 59* | ? | -1 | 18µM*
O=C(O)c1ccc(N/N=C/c2ccc(F)c(F)c2)cc1 | -3 | 47* | -1 | 0 | 0 | ? | -9 | -1%
Cc1nc2ccc(C(=O)Nc3ccccc3Cl)cc2s1 | ? | 51* | nt | -1 | nt | -31 | 3 | 1%
CCOc1ccc2c(c1)c(=O)c(S(=O)(=O)c1ccc(Cl)cc1)cn2Cc1ccccc1C | nt | 40* | 62 | 1 | -1 | nt | nt | nt
O=C1C[C@H]2C=CCc3cccc(c32)CN1Cc1cccc(F)c1 | nt | nt | nt | nt | 0 | nt | nt | nt
Cc1ccccc1NC(=O)c1nc(S(=O)(=O)Cc2ccccc2F)ncc1Cl | nt | nt | nt | nt | 3 | nt | nt | nt
Cn1nc(C(=O)OCC(=O)Nc2ccc(Cl)cc2Cl)c2ccccc2c1=O | -1 | 42* | -6 | 0 | 0 | 3 | -2 | -1%
O=C1c2ccccc2-c2onc3ccc(N4CCCC4)c1c23 | ? | -13 | 33 | 54* | ? | -8 | 5 | ?
CCCN(C(=O)c1cc2c(=O)n(CC)c3ccccc3c2s1)c1ccccc1F | nt | -1 | -1 | 0 | -1 | nt | nt | nt
NS(=O)(=O)c1ccc(C(=O)Nc2ccc(-c3nc4cccnc4s3)cc2)cc1 | -3 | 44* | 9 | 1 | 0 | 5 | -9 | 1%
O=C(O)c1ccc(N2CCCCCC2)c(N2C(=O)c3ccccc3C2=O)c1 | 0 | 2 | -1 | 0 | -1 | -2 | nt | nt
Cc1ccc(NC(=O)C2CC(=O)n3c(nc4ccccc43)N2)cc1Cl (stereo not given) | 0 | 45* | 36 | 1 | 2 | 24 | -2 | 2%
